Laboratory results taken from PubChem BioAssay AID1347404 (Pan Lab, Icahn School of Medicine at Mount Sinai, 2020).
About 860 (0.61%) of roughly 140,000 compounds were called active. Only a selection was taken, and actives are over-represented in it overall. A number with no mark means an inactive call. Rule as the data show it: active = inhibition above about 25%; inactive = the rest.

Molecular target: E3 ubiquitin-protein ligase RBX1 (Homo sapiens) + Cullin-1 (Homo sapiens) (UniProt P62877+Q13616)
Sequence (P62877 whole entry, looked up): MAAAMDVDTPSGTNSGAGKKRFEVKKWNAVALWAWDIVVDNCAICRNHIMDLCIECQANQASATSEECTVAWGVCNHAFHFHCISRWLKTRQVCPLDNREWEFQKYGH
Sequence (Q13616 whole entry, looked up): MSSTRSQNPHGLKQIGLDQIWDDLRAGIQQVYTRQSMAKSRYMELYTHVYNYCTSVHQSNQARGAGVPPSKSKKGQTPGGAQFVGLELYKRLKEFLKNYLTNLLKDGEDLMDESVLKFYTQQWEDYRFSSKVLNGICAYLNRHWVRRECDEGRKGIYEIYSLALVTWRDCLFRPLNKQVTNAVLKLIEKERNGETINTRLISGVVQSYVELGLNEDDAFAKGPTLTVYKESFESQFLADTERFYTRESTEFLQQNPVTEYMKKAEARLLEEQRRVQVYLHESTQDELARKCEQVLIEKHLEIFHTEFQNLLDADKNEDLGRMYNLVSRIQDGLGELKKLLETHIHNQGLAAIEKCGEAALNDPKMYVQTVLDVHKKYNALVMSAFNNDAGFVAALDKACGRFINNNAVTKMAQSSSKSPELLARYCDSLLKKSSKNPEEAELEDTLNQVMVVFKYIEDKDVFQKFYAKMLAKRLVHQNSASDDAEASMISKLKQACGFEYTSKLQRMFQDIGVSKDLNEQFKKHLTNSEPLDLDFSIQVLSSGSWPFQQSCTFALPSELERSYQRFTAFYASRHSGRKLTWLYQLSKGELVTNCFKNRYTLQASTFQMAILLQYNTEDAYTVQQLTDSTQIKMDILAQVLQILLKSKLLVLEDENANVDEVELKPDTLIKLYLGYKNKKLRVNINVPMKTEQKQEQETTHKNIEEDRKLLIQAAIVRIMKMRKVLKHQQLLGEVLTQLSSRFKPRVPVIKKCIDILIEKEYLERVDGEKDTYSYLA
Test: inhibitors of human ROC1-CUL1 ubiquitin ligase activity (AID 1347404)
Details: in vitro K48 di-Ub FRET, acceptor:donor ratio, 45 min; at 10 µM; active compounds read high

Structure (SMILES) | inhibition
COc1cc(/C=C2\C(=N)N3N=C(Cc4cccs4)SC3=NC2=O)cc(OC)c1OC | 6.55%
O=C(O)CSCC(=O)Nc1nccs1 | -17.6%
Nc1nnnn1/N=C/c1ccc([N+](=O)[O-])o1 | 5.46%
Brc1ccc(C#Cc2cccs2)cc1 | -4.29%
COCCCNC(=O)c1ccc2c(c1N)C(=O)c1ccccc1C2=O | 5.03%
O=C(CC1C(=O)NCCN1CCc1ccccc1)NCCCn1ncc2ccccc21 (centres undefined) | 0.369%
COc1ccc(-c2n[nH]c(=O)c3ccccc23)cc1 | 0.605%
CN(C)c1ccc(/C=C2\SC(=N)N(c3nccs3)C2=O)cc1 | -5.77%
Cc1cc2nc(N3CCC(C(=O)NC45CC6CC(CC(C6)C4)C5)CC3)nc(C)c2cc1C | 17.1%
O=C(NCN1CCN(CNC(=O)c2cccnc2)CC1)c1cccnc1 | -0.31%
O=C(/C=C/c1ccc([N+](=O)[O-])o1)c1ccco1 | -10.2%
O=C(/C=C/c1ccccc1)Oc1cccc(C(=O)Nc2nc3ccccc3[nH]2)c1 | 14.2%
c1ccc2c(Sc3ncnc4sc5c(c34)CCCC5)c[nH]c2c1 | 0.643%
C/C(=N\O)c1sc2nc3ccccc3n2c1C | 26.5% (active)
Cc1ccc(NC(=O)C(=O)NC(=O)c2n[nH]c3c2CCCC3)cc1 | 2.41%
CCc1nccn1CCC(=O)NCc1nc(-c2ccc(NC(=O)c3ccc(COC)o3)cc2)oc1C | -7.82%
N=C1/C(=C/c2cccc(OC(=O)c3ccc(Cl)cc3)c2)C(=O)N=C2SC(c3cccs3)=NN12 | 49.6% (active)
COCCCN1C(=O)CC(CC(=O)N2CCN(C)C(c3ccccc3)C2)(c2ccccc2OC)C1=O (centres undefined) | 9.56%
Oc1ccc2oc(SCCOCCOCCOCCSc3cc4cc(O)ccc4o3)cc2c1 | 0.44%
CN(C)S(=O)(=O)N1CCC(C(=O)Nc2ccc(Cl)c(C(F)(F)F)c2)CC1 | 6.61%
CCOc1cc(Br)c(Br)c(C=Nc2cccc(NC(=O)c3ccc(Cl)cc3Cl)c2)c1O | 13.5%
CCN=C1CC=C(Br)C=C(C(=O)/C=C/c2ccccc2OC)C1=O | 101% (active)
COC(=O)c1cc2ccccc2n1C | -2.5%
COC(=O)c1ccc2c(c1)C1C=CCC1C(c1cccc([N+](=O)[O-])c1)N2 (centres undefined) | 5.03%

Structure (SMILES) | inhibition
CCC(C)C(=O)Nc1ccc(I)cc1 (centres undefined) | 3.94%
CC1CCN(CC(O)COC2CC3CCC2(C)C3(C)C)CC1 (centres undefined) | 0.492%
COc1ccc2c(c1)CCCN2Cn1nc(COc2ccc(C3CCCCC3)cc2)n(C)c1=S | 0.371%
CC(=O)c1ccc(NC(=O)CCCC(=O)OCC(=O)c2ccc(-c3ccccc3)cc2)cc1 | -6.85%
O=C(O)c1cccc(N2N=C(c3ccc4c5c(cccc35)C(=O)N(c3ccccc3)C4=O)CC2c2ccccc2)c1 (centres undefined) | 44.6% (active)
Cc1cc(C(=O)O)ccc1NCc1ccccc1 | 15.3%
CCOc1ccc(-n2c(Sc3c(N)c4c5c(sc4[nH]c3=O)CCC5)nnc2-c2nn(C)c(C)c2Cl)cc1 | -4.22%
CCOc1ccc(Cl)cc1S(=O)(=O)N1CCCCC1C (centres undefined) | 3.07%
Cc1ccccc1Cn1cc(C(=O)N2CCN(C3CCCC3)CC2)nn1 | 14.7%
Cc1ccc(N=C/C=C/c2ccc([N+](=O)[O-])cc2)cc1 | 6.74%
O=[N+]([O-])c1ccccc1/C=N/Nc1nc2c(s1)CCCC2 | -4.02%
O=c1cc(Cl)c2ccccc2o1 | -4.6%
Cc1cnc(Sc2nccn2C)c([N+](=O)[O-])c1 | -1.03%
O=C(Nc1cccc(Cl)c1)C(=S)NCc1ccco1 | 3.18%
CCCNC(=O)C1CCN(Cc2ccccc2C)CC1 | 4.05%
COc1cc(C(=O)O)ccc1OC(=O)C1CCCCC1 | 2.41%
CC(=O)Nc1ccc(OC(=O)c2cccc(C)c2)cc1 | -0.55%
CCOC(=O)C(C(=O)OCC)c1ccc(OC)cc1[N+](=O)[O-] | 2.12%
COc1cc(C2C3=C(CCCC3=O)OC3=C2C(=O)CCC3)ccc1OCC(=O)Nc1ccccc1 | -1.19%
O=C1SC(=Nc2ccccc2)N=C1Cc1cccc(OC(=O)c2ccccc2)c1 | 2.05%
CN1CCC2(CC1)CC(=O)NC2=O | -1.86%
CC1=NC(=O)C(C#N)=C(C)C1CSCc1ccco1 (centres undefined) | 0.332%
NC(=O)c1ccccc1NC(=O)c1ccc(CN2CCCCC2)cc1 | 4.02%
CC(O)c1cn(C2CCN(c3nc4ccccc4s3)CC2)nn1 (centres undefined) | 4.88%

Structure (SMILES) | inhibition
CCOc1ccc(/C=C2\C(=O)NN(c3ccc(Cl)c(Cl)c3)C2=O)cc1OCC | 1.02%
O=C1C2CCCN2C(=O)N1CCCCN1CCN(c2cccc(C(F)(F)F)c2)CC1 (centres undefined) | -6.27%
O=C(COc1ccccc1Cl)Nc1nncs1 | 2.7%
CCN1CCN(c2nc(-c3ccc(OC)cc3)cc(=O)[nH]2)CC1 | 5.84%
CCOc1cccc(CC(=O)N2CCc3c([nH]c4ccccc34)C2c2ccc(F)cc2)c1OCC (centres undefined) | 1.07%
CCCc1sc(-n2c(C)cc(/C=C3/C(=O)NC(=S)N(C)C3=O)c2C)c(C#N)c1C | 76.1% (active)
c1cc2nsnc2cc1CN1CCCC(Nc2ccc3c(c2)OCO3)C1 (centres undefined) | 2.61%
Cc1ccc(C(=O)Nc2ccc(-c3nnc(SCC(=O)Nc4ccc(F)cc4)n3C)cc2)cc1 | 2.28%
COc1ccc2nc(SCC#CCSc3nc4ccc(OC)cc4[nH]3)[nH]c2c1 | 7.63%
CCCOc1ccccc1/C=C1\C(=O)NN(c2cccc(Br)c2)C1=O | 20%
COc1cccc(-c2nn3c(-c4cccc(C(F)(F)F)c4)nnc3s2)c1 | -4.15%
c1ccc(-c2oc(-c3ccccc3)c(-c3ccccc3)c2-c2ccccc2)cc1 | -5.11%
O=C(C[n+]1c2ccccc2n2nc3c(cc21)c1cccc2cccc3c21)Nc1nc2ccccc2[nH]1 | 93.1% (active)
Cc1cc(/C=C2\C(=O)NC(=S)N(c3ccc(Cl)cc3)C2=O)c(C)n1-c1ccccc1 | 1.69%
OCc1ccc(-c2cc(Cl)cc(Cl)c2)o1 | -5.33%
CCn1c2ccccc2c2cc(C=Nc3cccc(Cl)c3C)ccc21 | -4.47%
COC(=O)Nc1ccc(S(=O)(=O)N2CCn3c4c(c5cc(C)ccc53)CCCC42)cc1 (centres undefined) | -2.9%
CCOC(=O)c1cc(N2C(=O)c3cccc4cccc(c34)C2=O)ccc1Cl | -1.46%
COCCN(C)C(=O)c1cc(NC(=O)c2ccccc2)cc2ncn(C3CCCC3)c12 | 12.6%
Cc1ccc(-c2c3nnc4ccccc4c3nc3sc4c(=O)[nH]c(C)nc4c23)cc1 | 6.93%
Cc1noc(C)c1C(=O)CCCCCCCCCCCCCCC(=O)O | -8.93%
COc1cccc(OC)c1C(=O)Oc1ccc(Br)cc1Br | 3.84%
O=C(O)c1cc2c(s1)C=Cc1ccccc1C2 | 4.96%
CC(C(=O)O)N1C(=O)/C(=C/c2ccc(N(C)C)cc2)SC1=S (centres undefined) | 52.9% (active)

Structure (SMILES) | inhibition
Cc1c(/C=N/NC(=O)CSc2nc3ccccc3s2)c2ccccc2n1C | 5.36%
O=C(Nc1ccccc1O)c1cccc(S(=O)(=O)Nc2ccc(F)cc2)c1 | 1.23%
Cc1ccc(C)c(-n2nnc(C(=O)Nc3ccc(N4CCN(C)CC4)cc3)c2C)c1 | 12.2%
Fc1cc(Br)cc2c1NC(c1ccccc1C(F)(F)F)C1CC=CC21 (centres undefined) | 1.76%
CCOC(=O)C1=C(C)N=c2s/c(=C\c3cccnc3)c(=O)n2C1c1ccc(OC)c(Br)c1 (centres undefined) | -5.43%
C=CCN1C(=O)N=C(Cc2ccc(-c3cccc(F)c3)o2)C1=O | 2%
Cc1nc2ccccc2n1/N=C/c1ccccc1 | 3.45%
CCNC(=O)N1CCNC(=O)C1CC(=O)N1CCN(c2ccc(OC)cc2)CC1 (centres undefined) | 16.6%
CC(=O)N1N=C(c2ccc(Cl)cc2Cl)CC1c1ccccc1 (centres undefined) | -1.24%
Cc1[nH]nc2c1C(c1cccc(OCc3ccccc3Cl)c1)C(C#N)C(=N)O2 (centres undefined) | -9.52%
CCN1C(=O)C(=Cc2ccc(-c3ccccc3)o2)C(=O)N(CC)C1=S | -2.58%
C=C(C)COc1ccc(NC(C)=O)cc1 | -3.18%
O=C(NNc1cc(N2CCCC2)nc(N2CCCC2)n1)c1ccccc1 | 31.7% (active)
CCn1cc(/C=C2\SC(=O)N(CC(=O)Nc3cccc(C)c3)C2=O)c2ccccc21 | 0.178%
COc1ccccc1NC(=O)NC1CC(=O)N(CC(C)(C)C)C1 (centres undefined) | -2.73%
CCC(NC1CCN(c2nc(C)c3cc(C)c(C)cc3n2)CC1)c1ccncc1 (centres undefined) | 57.6% (active)
Clc1cccc(N2N=C(c3cccs3)CC2c2ccccc2)c1 (centres undefined) | -9.66%
CCCCCOc1cccc(OCC(=O)Nc2cccc(OC)c2)c1 | 0.894%
CC(Oc1ccc(F)cc1)C(=O)NC(C)c1ccccc1 (centres undefined) | -5.33%
COc1cccc(CC2(CO)CCN(C(=O)c3cnn(C(C)C)c3)CC2)c1 | 4.94%
COCC(=O)N1CCCC(C(=O)c2cccc(C(F)(F)F)c2)C1 (centres undefined) | 11%
Nc1scc2c1c(=O)oc1ccccc12 | 57% (active)
